One test has as its system PC49. As to the kind of experiment: qHTS profiling for inhibitors of Plasmodium falciparum proliferation (AID 504749). Also: potency is read from the fitted curve at half-maximal effect. The conditions noted are these: P. falciparum in erythrocytes, SYBR Green DNA, 72 h; series mostly up to 28.7 µM. In short, it runs like this: (§1)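 P. falciparum-infected erythrocytes (0.3% parasitemia, 2.5% hematocrit final) were exposed to compounds for 72 h at 37 C in 5% CO2, then lysed with SYBR Green buffer overnight at room temperature; parasite DNA fluorescence was normalized to artemisinin and DMSO controls.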

The next test relates to SC27B. Described as above. The conditions noted are these: P. falciparum in erythrocytes, SYBR Green DNA, 72 h; series mostly up to 28.7 µM. In short, it runs like this:
as §1

For the next test, the system named is TAB109. The test is described as above. To be noted: P. falciparum in erythrocytes, SYBR Green DNA, 72 h; series mostly up to 28.7 µM. The method, boiled down: as §1
Another test deals with TAB113. The test is described as above. The conditions noted are these: P. falciparum in erythrocytes, SYBR Green DNA, 72 h; series mostly up to 28.7 µM. In short, it runs like this: as §1
The next test relates to TAB165. The test is described as above. To be noted: P. falciparum in erythrocytes, SYBR Green DNA, 72 h; series mostly up to 28.7 µM. In short, it runs like this:
as §1

For a further test, the system named is KB-3-1. Put plainly: Cytotoxic Profiling of Annotated Libraries Using Quantitative High-Throughput Screening (AID 1296008). Also: % is scaled to controls: 0 for no effect and ±100 for the full control effect. The conditions noted are these: Five cell lines viability, CellTiter-Glo ATP luminescence, 48-72 h; max response: stronger effect = lower value. In short, it runs like this: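 Compounds were pin-transferred onto cells and incubated 48 or 72 hr at 37 degree Celsius, 95% humidity. CellTiter-Glo was added, plates sat 10 min at room temperature, then ATP-coupled luminescence was imaged as the viability read-out.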

For the next test, the system named is PC26. Put plainly: qHTS profiling for inhibitors of Plasmodium falciparum proliferation (AID 504749). Also: potency is read from the fitted curve at half-maximal effect. To be noted: P. falciparum in erythrocytes, SYBR Green DNA, 72 h; series mostly up to 28.7 µM. In short, it runs like this: as §1
In a further test the test system is W2. Described as above. The conditions noted are these: P. falciparum in erythrocytes, SYBR Green DNA, 72 h; series mostly up to 28.7 µM. In short, it runs like this: as §1

Structures are written as SMILES. “And” between values parts separate entries of the source, which are not always exact repeats. Equal entries are not always repeated. Inconclusive results are not listed. Values without a mark were called inactive. The source made the active and inactive calls. Calls follow the shape of the dose curve; as a rule, active = well fitted inhibition curve with a large enough effect; inconclusive = small, poorly fitted or top-dose-only effect; inactive = flat fitted curve, though single readings scatter.
Also: nearly all actives have a fitted effect of over 60% in size.

`C=CCN=C=S`: the Potency result with PC49, with SC27B, in the test with TAB109, in the test with TAB113 and with TAB165 was “inactive” in each case. For the same compound, the max response in the test with KB-3-1 is -2.35%.
With `CCC(N)Cc1c[nH]c2ccccc12` (centres undefined), the Potency entry with PC26, in the test with PC49, with SC27B, in the test on TAB109, in the test on TAB113 and in the test on TAB165 was “inactive” in each case. In addition, the Potency entry with W2 was “inactive”. Moreover, the max response with KB-3-1 was 3.31% and -1.82%.
`CCOC(=O)c1ccccc1C(=O)OCC`: the Potency result with PC26, with PC49, in the test with SC27B, with TAB109, in the test with TAB113 and in the test with TAB165 was “inactive” each time. Besides, in the test on W2, the Potency result was “inactive”. Also, the max response in the test with KB-3-1 is -4.85%.
Consider `CCN(CC)C(=O)/C(Cl)=C(\C)OP(=O)(OC)OC`, for which the Potency result with PC49, with SC27B, with TAB109, in the test with TAB113 and in the test with TAB165 was “inactive” throughout. In addition, the max response with KB-3-1 was -1.44%.
Consider `CCCC(C)C1(CC)C(=O)NC(=O)NC1=O` (centres undefined), for which the Potency entry in the test with PC26, in the test on PC49, in the test with SC27B, in the test on TAB109, in the test with TAB113 and in the test on TAB165 was “inactive” each time. In the test on W2, the Potency entry is “inactive”. For the same compound, the max response with KB-3-1 is -12.9%.
Take `Clc1ccc(Cl)cc1`: the Potency result in the test with PC26, with PC49, in the test on SC27B, in the test on TAB109, with TAB113 and with TAB165 was “inactive” in each case. For the same compound, the Potency result in the test with W2 was “inactive”. Further, the max response with KB-3-1 is 0.597%.
As for `CCC1(c2ccccc2)C(=O)NC(=O)NC1=O`, the Potency entry in the test with PC26, in the test with PC49, in the test with SC27B, with TAB109, in the test with TAB113 and with TAB165 was “inactive” throughout. Also, the Potency result with W2 was “inactive”. Also, the max response in the test with KB-3-1 was 3.43%.
Turning to `C/C(=C\c1csc(C)n1)[C@@H]1C[C@@H]2O[C@]2(C)CCC[C@H](C)[C@H](O)[C@@H](C)C(=O)C(C)(C)[C@@H](O)CC(=O)O1`, the Potency in the test on PC26 is 0.0034 µM (active); in the test on SC27B, 0.005 µM (active); in the test with TAB109 it was 0.0025 µM (active); with TAB113 it was 0.0035 µM (active); with TAB165, 0.0022 µM (active); with W2, 0.0013 µM (active). Besides, the max response with KB-3-1 is -86.7%.
As for `CC(C)(C)c1cc(O)ccc1O`, the Potency in the test with PC26 was 12 µM (active); in the test on SC27B it was 7.94 µM (active); in the test on TAB109, 4.47 µM (active); with TAB113 it was 12.6 µM (active); in the test on TAB165, 10 µM (active); in the test on W2, 1.69 µM (active) and 4.26 µM (active). Also, the max response with KB-3-1 was 3.78% and 3.98%.
With `CNC(C)C(O)c1ccc(O)cc1` (centres undefined), the Potency result in the test with PC26, in the test on PC49, in the test on SC27B, in the test on TAB109, in the test with TAB113 and in the test with TAB165 was “inactive” throughout. Moreover, the Potency result with W2 is “inactive”. Further, the max response in the test with KB-3-1 was -2.38% and -4.74%.
For the compound `COc1ccc(OC)c(C(O)C(C)N)c1` (centres undefined), the Potency result in the test with PC26, in the test with PC49, in the test on SC27B, in the test on TAB109, in the test with TAB113 and in the test on TAB165 was “inactive” throughout. The Potency result with W2 is “inactive”.
`CC(=O)O[C@H]1CC[C@H]2[C@@H]3CCC4=CC(=O)CCC4=C3C=C[C@]12C`: the Potency result in the test on PC26, with PC49, in the test on SC27B, in the test on TAB109, in the test on TAB113 and in the test with TAB165 was “inactive” each time. Moreover, the Potency entry in the test on W2 is “inactive”.
With `CN1C2CCC1CC(OC(c1ccccc1)c1ccc(Cl)cc1)C2` (centres undefined), the Potency in the test on PC26 is 7.57 µM (active); in the test on PC49, 5.01 µM (active); in the test with SC27B, 11.2 µM (active); in the test with TAB109, 7.08 µM (active); with TAB113 it was 7.94 µM (active); in the test on TAB165 it was 5.01 µM (active). Moreover, in the test with W2, the Potency was 2.39 µM (active).
In the case of `CCC(=O)O[C@@](Cc1ccccc1)(c1ccccc1)[C@@H](C)CN(C)C`, the Potency entry in the test on SC27B, with TAB109, in the test with TAB113 and in the test with TAB165 was “inactive” each time. Also, the max response with KB-3-1 was -0.686%.
Consider `CN1[C@@H]2CC[C@H]1CC(OC1c3ccccc3CCc3ccccc31)C2` (some centres undefined), for which the Potency result with PC49 and in the test on TAB113 was “inactive” throughout. Also, the Potency was 3.98 µM (active) with TAB165 and 2.28 µM (active) in the test on W2. Further, the max response with KB-3-1 was 1.95%.
With `CCOc1ccc2c3c1O[C@H]1[C@@H](O)C=C[C@H]4[C@@H](C2)N(C)CC[C@@]341`, the Potency entry in the test on PC49, in the test with SC27B, in the test on TAB113 and with TAB165 was “inactive” throughout. Further, the max response in the test with KB-3-1 is -8.27%.
Take `Cc1sc2ccccc2c1CC1=NCCN1`: the Potency entry in the test on PC26, in the test on PC49, in the test on SC27B, in the test on TAB109, with TAB113 and in the test with TAB165 was “inactive” each time.
On to `CN1CCCC(=C(c2cccs2)c2cccs2)C1`, for which the Potency with W2 is 4.78 µM (active). The max response in the test on KB-3-1 was -14.6%.
As to `C[C@]12CCC(=O)C[C@@H]1CC[C@@H]1[C@@H]2CC[C@]2(C)[C@@H](O)CC[C@@H]12`, the Potency entry in the test with PC26, in the test on PC49, in the test on SC27B, in the test with TAB109, in the test on TAB113 and in the test on TAB165 was “inactive” throughout. Further, the Potency entry with W2 is “inactive”.
Consider `CCCC(=O)OC(C(Cl)(Cl)Cl)P(=O)(OC)OC` (centres undefined), for which the Potency result in the test with PC49, in the test with SC27B, in the test on TAB109, in the test on TAB113 and with TAB165 was “inactive” each time. Further, in the test with KB-3-1, the max response is -2.33%.
Turning to `[N-]=[N+]=CC(=O)OCC(N)C(=O)O` (centres undefined), the Potency entry in the test on PC26, in the test on PC49, in the test on SC27B, in the test with TAB109, in the test with TAB113 and with TAB165 was “inactive” in each case. The Potency result in the test on W2 was “inactive”.
Turning to `C=CCN1CCC23c4c5ccc(O)c4O[C@H]2C(=O)CC[C@@]3(O)C1C5` (some centres undefined), the Potency result in the test with PC26, with PC49, with SC27B, in the test with TAB109, with TAB113 and in the test with TAB165 was “inactive” each time. Moreover, the Potency result in the test on W2 is “inactive”.
Take `CCC1C(C)=NN=C(c2ccc(OC)c(OC)c2)c2cc(OC)c(OC)cc21` (centres undefined): the Potency entry in the test with PC49, with SC27B, in the test with TAB109, in the test on TAB113 and with TAB165 was “inactive” each time. Also, the max response in the test on KB-3-1 is 11.4%.
For `COc1ccc2c(c1OC)C(=O)OC2C1c2cc3c(cc2CCN1C)OCO3` (centres undefined), the Potency entry in the test with PC49, with SC27B, in the test with TAB109, in the test on TAB113 and with TAB165 was “inactive” throughout.
Take `C[N+]1(C)C2CCC1CC(OC(=O)c1c[nH]c3ccccc13)C2` (centres undefined): the Potency entry in the test with PC26, in the test on PC49, in the test on SC27B, with TAB109, in the test with TAB113 and in the test with TAB165 was “inactive” in each case. The Potency entry with W2 was “inactive”.
Take `c1cc2c(c(NC3=NCCN3)c1)CCCC2`: the Potency entry in the test on SC27B, in the test with TAB109, in the test with TAB113, in the test with TAB165 and with W2 was “inactive” throughout. The max response in the test on KB-3-1 is -8.19%.
Take `CCOP(=O)(OCC)O/C(=C/Cl)c1ccc(Cl)cc1Cl`: the Potency entry in the test with PC49, in the test on TAB109, in the test on TAB113 and with TAB165 was “inactive” throughout. Also, the max response in the test on KB-3-1 was 11.5%.
As to `O=c1c2ccccc2[se]n1-c1ccccc1`, in the test on PC49, the Potency result is “inactive”. In addition, the Potency with TAB113 is 11.2 µM (active). Besides, the max response in the test with KB-3-1 was -5.46%.
Regarding `C=CCC1(C(C)CCC)C(=O)N=C(S)NC1=O` (centres undefined), the Potency result with PC49, in the test on SC27B, in the test with TAB109, with TAB113, in the test with TAB165 and in the test on W2 was “inactive” throughout. In addition, in the test with KB-3-1, the max response is -6.22%.
